# Source: PubChem BioAssay
# Calls of active or inactive are those of the source.
# What was measured:
# [1] = tested on: Human papillomavirus type 1a protein E7 (residues 44-93); assay: small molecules binding HPV E7 44-93 – biochemical, small-molecule microarray, residues 44-93, 635 nm fluorescence, primary screen (AID 1108); details: fluorescence 635 nm, higher = more signal;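 note: E7 fragment applied at 1 µg/mL in TBST for 1 h at 4 C; score combines spot fluorescence with its signal to noise ratio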
# [2] = hepatitis C replication reporter changes, two-sided – Huh7 cells, luciferase reporter, HCV replication inhibitor project, primary screen (AID 1109); details: Huh7 HCV replicon luciferase reporter, 48 h; higher = more signal;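 note: huh7 hepatoma cells harbouring a luciferase neomycin HCV replicon reporter; luciferase luminescence as measure of HCV replicon replication; test concentration not given here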
# [3] = biological target: Left-right determination factor 2 (Homo sapiens) (UniProt O00292); assay: small molecules binding LEFTY2 protein – biochemical, small-molecule microarray, 635 nm fluorescence scan, primary screen (AID 1110); details: higher = more signal
# Left-right determination factor 2 (Homo sapiens), sequence (O00292 whole entry, looked up): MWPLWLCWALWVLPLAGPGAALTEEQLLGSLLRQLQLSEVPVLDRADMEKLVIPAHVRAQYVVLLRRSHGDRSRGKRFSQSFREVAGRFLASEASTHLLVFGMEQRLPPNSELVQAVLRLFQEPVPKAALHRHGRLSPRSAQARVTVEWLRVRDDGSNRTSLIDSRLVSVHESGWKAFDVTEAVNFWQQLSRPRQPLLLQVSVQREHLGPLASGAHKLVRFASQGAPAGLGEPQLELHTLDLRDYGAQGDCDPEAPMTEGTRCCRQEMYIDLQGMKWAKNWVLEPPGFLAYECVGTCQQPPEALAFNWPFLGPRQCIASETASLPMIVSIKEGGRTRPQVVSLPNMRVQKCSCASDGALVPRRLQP
# [4] = biological target: Calmodulin-1 (Homo sapiens) (UniProt P0DP23); assay: small molecules binding calmodulin-1 with EGTA – biochemical, small-molecule microarray, Cy5-labelled CALM1, profiling panel (AID 1111); details: Cy5-CALM1 binding fluorescence, higher = more signal;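 note: labelled calmodulin applied in Tris saline Tween buffer holding calcium plus EGTA and DTT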
# [5] = biological target: Calmodulin-1 (Homo sapiens) (UniProt P0DP23); assay: small molecules binding Ca-loaded calmodulin-1 – biochemical, small-molecule microarray, Cy5-labelled CALM1, plus calcium, artefact control for SMM control-protein annotation, profiling panel (AID 1112); details: Cy5-CALM1 binding fluorescence, higher = more signal;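 note: score merges spot fluorescence with signal to noise from triplicate slides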
# [6] = probe aWnt5a binding to arrayed compounds – biochemical, biotinylated probe, 635/667 nm fluorescence, primary screen (AID 1113); details: small-molecule microarray, higher = more signal;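 note: score merges 667 nm fluorescence intensity with signal-to-noise per printed feature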
# [7] = probe aShh binding to arrayed compounds – biochemical, biotinylated probe, 635/667 nm fluorescence, primary screen (AID 1114); details: small-molecule microarray, higher = more signal;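 note: probe is biotin-labelled aShh protein from a stem cell growth factor screen; measures binding of labelled protein to compounds printed on the slide; score merges feature fluorescence at 667 nm with signal-to-noise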
# [8] = probe aNog binding to arrayed compounds – biochemical, biotinylated probe, 635/667 nm fluorescence, primary screen (AID 1115); details: small-molecule microarray, higher = more signal;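 note: probe is biotinylated aNog protein used at 0.15 µg/mL for 1 h at 4 C; z-score combines 667 nm fluorescence of each spot with its signal to noise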
# [9] = biological target: Torsin-1A-interacting protein 1 (Homo sapiens) (UniProt Q5JTV8); assay: compound microarray binding of lysate hLAP1 – cell lysate, small-molecule microarray, COS7 lysate, 635/667 nm fluorescence, primary screen (AID 1116); details: 635 nm fluorescence, higher = more signal
# Torsin-1A-interacting protein 1 (Homo sapiens), sequence (Q5JTV8 whole entry, looked up): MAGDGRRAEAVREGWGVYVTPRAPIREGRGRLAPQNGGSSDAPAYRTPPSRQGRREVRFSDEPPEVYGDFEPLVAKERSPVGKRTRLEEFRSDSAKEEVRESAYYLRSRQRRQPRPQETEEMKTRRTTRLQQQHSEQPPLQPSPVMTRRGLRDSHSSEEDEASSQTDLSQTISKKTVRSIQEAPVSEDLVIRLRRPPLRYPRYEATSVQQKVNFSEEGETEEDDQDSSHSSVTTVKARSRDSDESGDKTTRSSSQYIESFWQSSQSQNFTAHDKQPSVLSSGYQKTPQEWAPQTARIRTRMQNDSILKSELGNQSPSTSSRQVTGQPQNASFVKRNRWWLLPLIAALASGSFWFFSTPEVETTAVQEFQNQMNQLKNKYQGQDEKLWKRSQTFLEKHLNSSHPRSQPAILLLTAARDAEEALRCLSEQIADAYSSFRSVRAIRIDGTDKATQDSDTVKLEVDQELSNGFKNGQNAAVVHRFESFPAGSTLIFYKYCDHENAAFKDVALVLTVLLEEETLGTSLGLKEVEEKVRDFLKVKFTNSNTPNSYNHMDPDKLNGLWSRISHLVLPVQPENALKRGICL
# [10] = biological target: Alpha-bungarotoxin (Bungarus multicinctus) (UniProt P60615); assay: compounds binding labelled alpha-BTX control protein – biochemical, small-molecule microarray, Alexa647 label, 635/667 nm fluorescence, artefact control for SMM control protein annotation, profiling panel (AID 1117); details: alpha-BTX-A647 binding fluorescence, higher = more signal
# Alpha-bungarotoxin (Bungarus multicinctus), sequence (P60615 whole entry, looked up): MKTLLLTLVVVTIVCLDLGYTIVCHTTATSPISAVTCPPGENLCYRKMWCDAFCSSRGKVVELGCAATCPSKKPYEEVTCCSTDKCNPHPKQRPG
# Albumin (Bos taurus) = Albumin (Bos taurus) (UniProt P02769); assay: compounds binding labelled BSA control protein – biochemical, small-molecule microarray, Alexa647 label, 635/667 nm fluorescence, artefact control for SMM control protein annotation, profiling panel (AID 1118); details: BSA-A647 binding, fluorescence 635 nm, higher = more signal;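 note: score merges 667 nm emission intensity and signal-to-noise per printed compound spot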
# Albumin (Bos taurus), sequence (P02769 whole entry, looked up): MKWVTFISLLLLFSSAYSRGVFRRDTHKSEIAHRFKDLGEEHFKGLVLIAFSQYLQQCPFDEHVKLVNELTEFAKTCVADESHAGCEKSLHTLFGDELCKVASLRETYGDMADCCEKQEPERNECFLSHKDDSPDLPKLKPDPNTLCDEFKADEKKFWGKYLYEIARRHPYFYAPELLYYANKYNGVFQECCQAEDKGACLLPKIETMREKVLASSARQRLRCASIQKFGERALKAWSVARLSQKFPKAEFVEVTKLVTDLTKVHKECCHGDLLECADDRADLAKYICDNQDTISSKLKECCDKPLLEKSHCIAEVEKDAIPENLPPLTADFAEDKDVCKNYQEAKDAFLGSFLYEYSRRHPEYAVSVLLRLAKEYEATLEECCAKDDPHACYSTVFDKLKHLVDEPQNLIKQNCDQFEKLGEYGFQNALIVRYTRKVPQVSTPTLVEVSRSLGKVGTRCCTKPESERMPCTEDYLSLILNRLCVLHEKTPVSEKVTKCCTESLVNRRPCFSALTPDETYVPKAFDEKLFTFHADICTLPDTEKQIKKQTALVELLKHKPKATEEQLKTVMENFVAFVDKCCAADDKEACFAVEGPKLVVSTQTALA
# [11] = probe aXIP binding to arrayed compounds – biochemical, NeuroSMM set, 635/667 nm fluorescence, primary screen (AID 1119); details: small-molecule microarray, higher = more signal, called active from +8 up or from −8 down;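 note: probe is the protein aXip251-270 applied at 1 µg/mL to compound-printed slides; binding of probe to printed compounds measured as 667 nm fluorescence plus signal to noise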
# [12] = probe aNOTCH3 binding on compound microarray – biochemical, small-molecule microarray, 635/667 nm fluorescence, primary screen (AID 1120); details: higher = more signal;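 note: probe is a biotin-tagged antibody raised against NOTCH3 rather than NOTCH3 protein; score merges spot fluorescence near 667 nm with spot signal to noise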
# [13] = probe aNOTCH2 binding on compound microarray – biochemical, small-molecule microarray, 635/667 nm fluorescence, primary screen (AID 1121); details: higher = more signal;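 note: score merges feature fluorescence read at 667 nm with its signal to noise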
# [14] = biological target: Carbonic anhydrase 2 (Homo sapiens) (UniProt P00918); assay: compounds binding carbonic anhydrase 2 – biochemical, small-molecule microarray, Alexa647-labelled CAII, profiling panel (AID 1122); details: CAII-A647 binding fluorescence, higher = more signal
# [15] = COS7 lysate on small-molecule microarray, probe aHis, 635 nm (AID 1123); details: COS7 cell lysate, fluorescence, higher = more signal;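 note: z-score combines 667nm fluorescence intensity with signal-to-noise per printed compound spot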
# [16] = probe aLAP1 signal on lysate-treated microarray – cell lysate, small-molecule microarray, COS7 lysate, primary screen (AID 1124); details: probe aLAP1, fluorescence, higher = more signal;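 note: lysate comes from COS7 cells expressing LAP1 and is applied at 0.3 µg/mL; score merges spot fluorescence near 667 nm with signal-to-noise over triplicate slides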
# Sam68 (KHDRBS1) = assay: compounds binding KHDRBS1 protein – biochemical, small-molecule microarray, 635 nm fluorescence, primary screen (AID 1125); details: higher = more signal;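 note: score merges 667 nm channel intensity with signal to noise over triplicate slides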
# [17] = tested on: Chordin-like protein 2 (CHRDL2); assay: compounds binding chordin-like 2 – biochemical, small-molecule microarray, 635 nm fluorescence, primary screen (AID 1126); details: fluorescence 635 nm, higher = more signal;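 note: printed compound slides probed with Chrdl2 protein at 4 µg/mL for 1 h at 4 C; score merges 667 nm emission intensity with signal to noise over three replicate slides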
# [18] = biological target: Concanavalin-A (Canavalia ensiformis) (UniProt P02866); assay: compounds binding concanavalin A lectin – biochemical, small-molecule microarray, Alexa647 label, 635 nm, artefact control for SMM control protein annotation, primary screen (AID 1127); details: ConA-A647 binding fluorescence, higher = more signal;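 note: z combines 667 nm emission intensity with signal-to-noise across three replicate slides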
# Concanavalin-A (Canavalia ensiformis), sequence (P02866 whole entry, looked up): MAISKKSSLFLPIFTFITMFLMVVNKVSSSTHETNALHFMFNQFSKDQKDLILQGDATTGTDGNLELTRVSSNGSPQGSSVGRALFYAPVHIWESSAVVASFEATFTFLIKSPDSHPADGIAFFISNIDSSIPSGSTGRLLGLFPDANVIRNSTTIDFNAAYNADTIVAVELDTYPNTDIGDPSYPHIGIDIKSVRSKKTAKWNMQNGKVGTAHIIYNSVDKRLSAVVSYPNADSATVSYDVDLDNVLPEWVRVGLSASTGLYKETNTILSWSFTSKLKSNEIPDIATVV
SMILES,composite z-score [1],z-score [2],composite z-score [3],composite z-score [4],composite z-score [5],composite z-score [6],composite z-score [7],composite z-score [8],composite z-score [9],composite z-score [10],composite z-score (Albumin (Bos taurus)),composite Z-score [11],composite z-score [12],composite z-score [13],composite z-score [14],composite z-score [15],composite z-score [16],composite z-score (Sam68 (KHDRBS1)),composite z-score [17],composite z-score [18]
C[C@@H]1CC[C@H]2C(=O)O[C@@H](COc3ccc(C(C)(C)C)cc3)CN2[C@H]1c1ccc(Br)cc1,0.269,-0.157,0.193,-0.543,-0.229,-0.0704,-0.214,0.0762,0.0021,0.315,0.425,0.289 (inactive),-0.0663,-0.164,-0.0795,1.39,0.21,0.292,0.329,0.721
CCN1C(=O)[C@H]2[C@H]3[C@H](O)[C@H](O)CC(=NO[C@@H](C)c4cc(-c5c(C)cc(C)cc5C)no4)[C@@H]3CC[C@H]2C1=O,1.02,-0.946,0.685,0.224,-0.525,-0.0799,-0.0146,-0.177,0.952,1.02,0.581,-0.0662 (inactive),0.051,-0.0562,0.465,1.11,0.693,1.3,0.333,1.02
COC(=O)[C@@H]1CC[C@H](C)[C@@H](c2ccc(C)cc2)N1C(=O)c1ccc(C=NO[C@@H](C)c2cc(-c3c(C)cc(C)cc3C)no2)cc1,1.04,-0.542,0.45,0.0785,-0.37,-0.0236,-0.141,0.0373,0.722,0.208,0.432,-0.136 (inactive),-0.004,-0.126,0.154,-0.0142,-0.207,1.2,0.306,0.894
CON(C)C(=O)c1nnc2c(n1)[nH]c1ccccc12,-0.186,2.27,0.414,-0.15,-0.229,-0.148,-0.23,-0.33,2.14,0.573,0.795,0.0617 (inactive),-0.0765,-0.167,0.464,0.128,1.02,0.129,0.493,0.293
O=C1C[C@@H](O)[C@@H](O)[C@@H]2[C@@H]3C(=O)N(C4CCCCC4)C(=O)[C@@H]3CC[C@@H]12,0.242,-0.331,0.697,-0.0958,-0.397,-0.177,0.0898,-0.104,0.462,0.882,0.337,-0.228 (inactive),-0.104,-0.198,0.167,0.798,-0.244,0.546,0.36,0.448
COCC#Cc1ccc([C@@H]2N[C@H](C(=O)O)CC[C@H]2C)cc1,-0.216,0.958,0.794,-0.292,0,-0.224,-0.117,-0.186,-0.416,0.0645,-0.202,-0.165 (inactive),-0.0605,-0.144,-0.148,-0.336,-0.384,-0.377,0.305,-0.691
CC(CCN1CCCc2nc(C)c(C)cc21)=NO[C@@H](C)c1cn([C@H](CO)Cc2ccccc2)nn1,0.425,-0.0976,0.67,-0.168,-0.671,-0.0199,0.0952,0.139,0.527,0.117,-0.139,0.344 (inactive),0.184,-0.0282,0.074,0.531,-0.0771,0.477,0.801,0.497
C[C@@H]1C=CCC(=O)OC[C@H](C)C(=O)N[C@@H](Cc2ccccc2)C(=O)OC1,-0.118,0.962,0.786,-0.273,-0.62,-0.118,-0.414,-0.17,-0.232,-0.0092,-0.568,0.398 (inactive),-0.133,-0.0995,-0.187,-0.355,0.552,-0.124,0.981,0.12
COc1ccc(OC[C@@H](CO)OC)cc1,0.0047,-0.719,0.178,-0.584,-0.671,-0.244,0.0639,-0.0448,0.551,0.0276,-0.151,0.675 (inactive),-0.0865,-0.118,-0.148,-0.206,-0.295,0.14,0.175,0.0261
O=C1[C@H]2[C@H]3[C@H](O)[C@H](O)CC(=NO[C@@H]4O[C@H](CO)[C@@H](O)[C@H](O)[C@H]4O)[C@H]3CC[C@H]2C(=O)N1c1ccc(F)cc1F,0.491,0.29,0.382,-0.466,-1.2,-0.0088,0.178,-0.273,-0.267,0.184,-0.168,-0.463 (inactive),0.196,-0.177,-0.556,-0.258,0.0482,1.07,-0.819,-1.06
COC(=O)CC=C[C@@H](C)[C@@H](C=NOC(C)CN1CCCCc2nc(C)c(C)cc21)NS(=O)(=O)c1ccc(C)cc1 (stereo not given in full),0.241,0.0814,0.614,-0.344,-1.27,-0.158,0.0144,0.0567,0.0017,0.363,-0.636,-0.292 (inactive),0.0949,-0.19,-0.277,-0.065,0.0618,0.0692,1.17,-0.135
